Rows were chosen to be rich in hits. Some 2.4% of all compounds tested hit in one or more screens of this group.
Pf Dd2 growth – P. falciparum Dd2 growth inhibitors, primary screen, SYBR Green fluorescence, single dose replicates. hit rate 2.3% among 94,000. activity change, % at 10 µM. 72 h; hits give low values. AID 1159554, 2015; in the data active = activity change below about -80%
C diff growth – C. difficile growth inhibitors, primary screen, HTS. Clostridium difficile clinical isolate growth, OD600, 24 h; hits give low values. growth activity, negative = inhibition, % at 16 µg/mL (by protocol). hit rate 0.25% among 86,000. AID 1259249, 2017;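 active = mean growth activity at or below -80% and every replicate also at or below -80%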;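 note: 0% = DMSO wells and -100% = levofloxacin 16 µg/mL wells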
An asterisk follows results filed as active; ? = inconclusive; . = not tested or not shown.

SMILES | Pf Dd2 growth | C diff growth
C[C@@H]1CN([C@@H](C)CO)C(=O)c2cc(NC(=O)c3ccccc3)ccc2O[C@@H](C)CCCCO[C@H]1CN(C)S(=O)(=O)c1ccc(Cl)cc1 | -84.4* | 2.9
C[C@@H]1CN([C@H](C)CO)C(=O)c2cccc(NC(=O)c3cnccn3)c2O[C@H]1CN(C)Cc1ccc(C(=O)Nc2ccccc2N)cc1 | -90.9* | 5.8
C/C=C/c1ccc([C@H]2[C@@H](CO)N(CC3CCCCC3)[C@@H]2CNC(C)C)cc1 | -93.6* | 35.1
CO[C@H]1CN(C)C(=O)c2cc(NS(=O)(=O)CC(F)(F)F)ccc2OC[C@@H](C)N(Cc2cccnc2)C[C@@H]1C | 27.2 | .
C[C@H]1CCCCO[C@H](CN(C)C(=O)Nc2ccc3c(c2)OCO3)[C@@H](C)CN([C@@H](C)CO)C(=O)c2cc(NC(=O)Cc3ccccc3)ccc2O1 | ? | -1.2
O=C(N[C@H]1CC[C@H](CCn2cc(-c3ccc(F)cc3)nn2)O[C@@H]1CO)c1cnccn1 | -18.6 | -1.1
COc1ccc(S(=O)(=O)Nc2ccc3c(c2)C(=O)N([C@@H](C)CO)C[C@@H](C)[C@@H](CN(C)S(=O)(=O)c2ccc(Cl)cc2)OCCCC[C@H](C)O3)cc1 | -84.9* | 10.3
C[C@@H]1CN([C@H](C)CO)C(=O)c2cc(NC(=O)C3CC3)ccc2O[C@H]1CN(C)S(=O)(=O)c1ccc(Cl)cc1 | -53.0 | 2.6
Cc1ccc(S(=O)(=O)N(C)C[C@@H]2OCc3ccccc3-c3c(n(C)c4ccccc34)C(=O)N([C@@H](C)CO)C[C@H]2C)cc1 | -80.9* | .
COc1cccc(C#Cc2ccc3c(c2)O[C@@H](CN(C)C)[C@H](C)CN([C@H](C)CO)S3(=O)=O)c1 | -55.5 | 2.9
Cc1ccc(S(=O)(=O)Nc2ccc3c(c2)C(=O)N([C@@H](C)CO)C[C@H](C)[C@@H](CN(C)C(=O)Nc2ccc(F)cc2)OCCCC[C@@H](C)O3)cc1 | -81.5* | .
Cc1noc(C)c1NC(=O)Nc1ccc2c(c1)C(=O)N([C@@H](C)CO)C[C@H](C)[C@@H](CN(C)Cc1ccccc1)OCCCC[C@@H](C)O2 | -23.8 | .
Cc1ccc(S(=O)(=O)N(C)C[C@@H]2OCCCC[C@H](C)Oc3ccc(NS(=O)(=O)c4cccs4)cc3C(=O)N([C@H](C)CO)C[C@H]2C)cc1 | -54.7 | .
COc1ccc(S(=O)(=O)Nc2ccc3c(c2)CC(=O)N([C@@H](C)CO)C[C@@H](C)[C@H](CN(C)C(=O)Nc2cccc4ccccc24)O3)cc1 | -23.2 | 0.1
CC(=O)N1CC2(C1)[C@H](c1ccc(-c3cccc(F)c3)cc1)[C@@H](CO)N2CC1CC1 | -17.9 | -4.2
C[C@@H]1CCCCO[C@@H](CN(C)Cc2ccc(C(=O)Nc3ccccc3N)cc2)[C@@H](C)CN([C@H](C)CO)C(=O)c2cc(NS(=O)(=O)c3cccs3)ccc2O1 | ? | 6.4
CCC(=O)N(C)C[C@@H]1Oc2ncc(C#CC(C)(C)O)cc2C(=O)N([C@@H](C)CO)C[C@H]1C | 33.0 | -1.2
N#C[C@@H]1[C@H](c2ccc(C#CC3CCCCC3)cc2)[C@H](CO)N1C(=O)Nc1ccc(F)cc1 | -87.8* | -8.0
O=C(C[C@H]1C[C@H]2c3cc(NS(=O)(=O)c4ccc(F)cc4)ccc3O[C@H]2[C@@H](CO)O1)NCCc1ccccc1 | -13.6 | -2.4
COc1ccc(S(=O)(=O)N(C)C[C@H]2OCCCC[C@@H](C)Oc3ccc(N(C)C)cc3C(=O)N([C@@H](C)CO)C[C@H]2C)cc1 | -4.0 | -6.2
COc1ccc(NC(=O)N(C)C[C@H]2OCCCC[C@@H](C)Oc3ccc(NC(=O)Nc4cccc5ccccc45)cc3C(=O)N([C@H](C)CO)C[C@@H]2C)cc1 | -77.9 | 6.0
CCCN(C)C[C@@H]1OCCCC[C@@H](C)Oc2ccc(NC(=O)C3CCCCC3)cc2C(=O)N([C@@H](C)CO)C[C@@H]1C | -34.1 | 19.1
Cc1ccc(S(=O)(=O)N(C)C[C@H]2OCCCC[C@H](C)Oc3ccc(NS(=O)(=O)c4ccc(F)cc4)cc3C(=O)N([C@@H](C)CO)C[C@H]2C)cc1 | -82.1* | 2.5
C[C@H]1CCCCO[C@H](CN(C)S(=O)(=O)c2ccc(F)cc2)[C@@H](C)CN([C@@H](C)CO)C(=O)c2cc(NC(=O)c3ccccc3)ccc2O1 | -74.5 | -8.4
O=C(CC1CC1)N1[C@H](CO)[C@@H](c2ccccc2)C12CN(S(=O)(=O)c1ccccc1)C2 | 24.1 | 8.8
SMILES | Pf Dd2 growth | C diff growth
CCCN(C)C[C@@H]1Oc2cc(C#Cc3cccnc3)ccc2S(=O)(=O)N([C@H](C)CO)C[C@@H]1C | -87.7* | -3.5
C[C@@H]1CN([C@H](C)CO)C(=O)c2cc(NS(=O)(=O)c3ccc(Cl)cc3)ccc2O[C@@H](C)CCCCO[C@H]1CN(C)C(=O)Nc1ccccc1 | -66.3 | 0.8
Cc1ccc(-c2ccc(C3[C@@H]4CN(S(=O)(=O)c5ccc(C)cc5)C[C@H]3N4)cc2)cc1 (some centres not stated) | -21.1 | -96.9*
CC(C)NC(=O)Nc1cccc2c1O[C@@H](CN(C)CC1CCCCC1)[C@@H](C)CN([C@H](C)CO)C2=O | -0.2 | 5.0
O=C(C[C@H]1C[C@@H]2c3cc(NC(=O)Nc4ccccc4)ccc3O[C@@H]2[C@H](CO)O1)NCc1ccccc1 | -87.6* | 0.9
COc1ccc(NC(=O)N(C)C[C@@H]2Oc3cc(-c4ccc(C)cc4)ccc3S(=O)(=O)N([C@@H](C)CO)C[C@H]2C)cc1 | -92.7* | 0.3
COc1ccc2c3c(n(C)c2c1)[C@H](CO)N(CC1CCCC1)CC31CCN(Cc2nccs2)CC1 | -71.5 | 5.0
O=C(C[C@@H]1C[C@@H]2c3cc(NC(=O)Nc4ccccc4)ccc3O[C@@H]2[C@H](CO)O1)NCc1ccccc1 | -46.3 | -13.6
C[C@@H]1CN([C@H](C)CO)C(=O)c2cccc(NC(=O)CCCCCC(=O)Nc3ccccc3N)c2O[C@H]1CN(C)Cc1ccc2c(c1)OCO2 | -90.5* | -1.4
C[C@@H]1CN([C@H](C)CO)C(=O)c2cc(N(C)C)ccc2O[C@@H](C)CCCCO[C@@H]1CN(C)Cc1ccc(C(F)(F)F)cc1 | -66.6 | 28.4
COc1ccc2c3c(n(C)c2c1)[C@@H](CO)N(C(=O)C1CCC1)CC31CN(C)C1 | 4.8 | -5.8
COc1cccc(C#Cc2cnc3c(c2)C(=O)N([C@H](C)CO)C[C@H](C)[C@@H](CN(C)C(=O)C2CCCCC2)O3)c1 | -87.4* | 28.0
C[C@@H]1CN([C@H](C)CO)C(=O)c2ccccc2-c2ccccc2CO[C@H]1CN(C)S(=O)(=O)c1ccc(C(F)(F)F)cc1 | -51.7 | 2.9
C[C@@H]1CCCCO[C@@H](CN(C)Cc2ccc(C(F)(F)F)cc2)[C@@H](C)CN([C@H](C)CO)C(=O)c2cc(NC(=O)CCC(F)(F)F)ccc2O1 | -30.8 | 5.6
C[C@@H]1CN([C@@H](C)CO)C(=O)c2cc(NC(=O)Nc3ccc4c(c3)OCO4)ccc2O[C@@H](C)CCCCO[C@@H]1CN(C)S(=O)(=O)c1ccc(F)cc1 | -73.8 | 1.4
Cc1ccccc1S(=O)(=O)N(C)C[C@@H]1OCc2ccccc2-c2ccccc2C(=O)N([C@H](C)CO)C[C@H]1C | 3.0 | -5.6
Cc1ccc(S(=O)(=O)N(C)C[C@@H]2OCc3ccccc3-c3c(n(C)c4ccccc34)C(=O)N([C@H](C)CO)C[C@@H]2C)cc1 | -91.5* | -0.4
